Reference: ChEMBL document CHEMBL1961873, “Compounds: GSK PKIS; Assays: Nanosyn kinase panel” (2012)

biological target: Tyrosine-protein kinase Lck (Homo sapiens) (UniProt P06239); conditions: at 1 µM;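 note: reported Lck percent inhibition is a mean value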
Sequence (P06239 2-509 limits assumed): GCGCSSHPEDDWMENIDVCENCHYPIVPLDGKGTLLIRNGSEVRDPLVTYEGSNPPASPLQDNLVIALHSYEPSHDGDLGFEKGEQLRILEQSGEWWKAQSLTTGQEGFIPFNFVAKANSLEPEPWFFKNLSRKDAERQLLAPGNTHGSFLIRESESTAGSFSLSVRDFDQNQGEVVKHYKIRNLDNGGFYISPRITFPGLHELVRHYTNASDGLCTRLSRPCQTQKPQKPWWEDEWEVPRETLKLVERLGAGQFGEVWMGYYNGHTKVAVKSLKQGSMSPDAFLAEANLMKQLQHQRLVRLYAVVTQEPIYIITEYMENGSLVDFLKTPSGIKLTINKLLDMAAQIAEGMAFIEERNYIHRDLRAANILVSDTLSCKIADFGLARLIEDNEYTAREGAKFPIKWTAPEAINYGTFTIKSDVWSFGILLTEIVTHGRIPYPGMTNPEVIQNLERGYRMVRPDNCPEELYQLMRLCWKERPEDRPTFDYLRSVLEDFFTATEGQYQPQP

Compared with `N#Cc1c(NC(=O)CN2CCOCC2)sc2c1CCCC2`, `O=C(Nc1n[nH]c2cc(-c3ccc(F)cc3)ccc12)C1CC1` is higher in inhibition: 4.64% for the first, 7.59% for the second.

Compared with `Cc1cccc(Nc2ncc(-c3ccccc3)o2)c1`, `Cc1ccc(O)cc1Nc1ccnc2cc(-c3ccccn3)ccc12` is higher in inhibition: 5.7% for the first, 76.6% for the second.

Compared with `COC(=O)c1sc(-n2cnc3cc(OC)c(OC)cc32)cc1OCc1ccccc1C(F)(F)F`, `COc1cc2c(cc1Nc1nc(Nc3ccsc3C(N)=O)c3cc[nH]c3n1)N(C(=O)CN(C)C)CCC2(C)C` is lower in inhibition: 32.2% for the first, 4.76% for the second.

First: CCc1nn2ncccc2c1-c1ccnc(NC2CC2)n1
Second: CCn1cc(-c2ccnc3[nH]ccc23)c(-c2cccc(NC(=O)Nc3ccc(OCc4ccccc4)cc3)c2)n1
The inhibition of the first is lower: 6.75% for the first, 21.8% for the second.

biological target: Leukocyte tyrosine kinase receptor (Homo sapiens) (UniProt P29376); conditions: at 0.1 µM
Sequence (P29376 whole entry): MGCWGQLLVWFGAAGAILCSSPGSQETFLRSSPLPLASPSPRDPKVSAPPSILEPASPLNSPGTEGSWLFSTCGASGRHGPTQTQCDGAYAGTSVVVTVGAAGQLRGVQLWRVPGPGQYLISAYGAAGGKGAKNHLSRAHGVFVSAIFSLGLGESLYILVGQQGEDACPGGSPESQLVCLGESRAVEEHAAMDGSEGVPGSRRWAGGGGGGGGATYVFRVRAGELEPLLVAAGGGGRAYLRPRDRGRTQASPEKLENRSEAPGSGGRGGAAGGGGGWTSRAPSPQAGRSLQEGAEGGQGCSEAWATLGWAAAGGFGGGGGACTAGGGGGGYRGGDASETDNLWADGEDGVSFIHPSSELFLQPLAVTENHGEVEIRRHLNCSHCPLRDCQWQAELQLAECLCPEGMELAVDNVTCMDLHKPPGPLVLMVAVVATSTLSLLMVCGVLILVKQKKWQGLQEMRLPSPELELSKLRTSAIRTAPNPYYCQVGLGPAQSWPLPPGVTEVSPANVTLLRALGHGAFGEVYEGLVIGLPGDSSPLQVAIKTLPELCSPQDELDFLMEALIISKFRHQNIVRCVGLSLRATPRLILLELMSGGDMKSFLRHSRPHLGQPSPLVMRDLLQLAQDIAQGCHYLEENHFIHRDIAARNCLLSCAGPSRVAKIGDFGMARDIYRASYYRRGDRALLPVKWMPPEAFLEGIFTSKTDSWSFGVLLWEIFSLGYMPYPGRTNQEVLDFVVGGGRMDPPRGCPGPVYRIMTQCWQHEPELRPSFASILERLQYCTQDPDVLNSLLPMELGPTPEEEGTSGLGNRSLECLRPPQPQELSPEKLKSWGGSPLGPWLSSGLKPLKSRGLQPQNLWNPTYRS

Compared with `COc1ccc(-c2cc(-c3c[nH]nc3-c3ccccn3)ccn2)cc1`, `Fc1ccc(-c2cc(-c3c[nH]nc3-c3ccccn3)ccn2)cc1` is lower in inhibition: 5.4% for the first, 4.6% for the second.

Compared with `CCCN(CCS(C)(=O)=O)Cc1ccc(-c2ccc3ncnc(Nc4ccc(OCc5cccc(F)c5)c(Cl)c4)c3c2)o1`, `CS(=O)(=O)CCNCc1ccc(-c2ccc3ncnc(Nc4ccc(OCc5ccccc5)c(C(F)(F)F)c4)c3c2)o1` is higher in inhibition: 2.12% for the first, 3.91% for the second.

Compared with `FC(F)(F)c1cccc(-c2nn3ncccc3c2-c2ccnc(Nc3ccc4c(c3)OCCO4)n2)c1`, `COc1ccc(-c2nn3ncccc3c2-c2ccnc(Nc3ccc4c(c3)OCCO4)n2)cc1` is higher in inhibition: 2.06% for the first, 3.69% for the second.

Going from `CCNC(=O)O[C@H]1CN[C@H](C#Cc2cc3ncnc(Nc4ccc(OCc5cccc(F)c5)c(Cl)c4)c3s2)C1` to `CC(=O)NCc1cccc(C#Cc2cncnc2Nc2ccc(OCc3cccc(F)c3)c(Cl)c2)c1`, the inhibition falls from 3.21% to 1.56%.

Compared with `COC(=O)Nc1nc2ccc(S(=O)(=O)c3ccc(NC(=O)Nc4cc(C(F)(F)F)ccc4F)cc3)cc2[nH]1`, `NC(=O)c1sc(-n2cnc3ccc(C(F)(F)F)cc32)cc1OCc1ccccc1Br` is higher in inhibition: 1.63% for the first, 3.16% for the second.

Going from `CC(=O)Nc1cccc(C#Cc2cncnc2Nc2ccc(OCc3cccc(F)c3)c(Cl)c2)c1` to `CCn1cc(-c2ccnc3[nH]ccc23)c(-c2cccc(NC(=O)Nc3ccc(OCc4ccccc4)cc3)c2)n1`, the inhibition rises from 0.86% to 1.35%.

Going from `CCOc1ccc2c(-c3ccnc(Nc4cccc(C(F)(F)F)c4)n3)cnn2n1` to `Cc1ccc2c(-c3ccnc(Nc4ccccc4)n3)c(-c3ccc(F)cc3)nn2n1`, the inhibition falls from 2.51% to 2.45%.

Compared with `Cc1cccc2c1NC(=O)/C2=N\Nc1ccc(S(N)(=O)=O)cc1`, `NS(=O)(=O)c1ccc(Nc2ncc(-c3ccccc3)o2)cc1` is higher in inhibition: 2.01% for the first, 4.12% for the second.

First: CCN(CC)S(=O)(=O)c1ccc(OC)c(Nc2ncc(-c3ccccc3)o2)c1
Second: Cc1cccc(Nc2ncc(-c3ccccc3)o2)c1
The inhibition of the first is lower: -0.3% for the first, 3.02% for the second.

First: COc1cccc(-c2c[nH]c3c(N/N=C/c4ccncc4)ncnc23)c1
Second: COc1cccc(-n2ncc3c(N/N=C/c4ccc(F)cc4)ncnc32)c1
The inhibition of the first is lower: 3.15% for the first, 4.1% for the second.

First: c1ccc(-c2nc3n(c2-c2ccc4c(c2)OCO4)CCC3)nc1
Second: Cc1ccc(O)cc1Nc1ccnc2cc(-c3ccccn3)ccc12
The inhibition of the first is lower: 0.09% for the first, 10.9% for the second.

Going from `Nc1ncc(-c2cccc(S(N)(=O)=O)c2)c2scc(-c3ccc(F)c(Cl)c3)c12` to `Nc1nc(-c2ccc(F)cc2)c(-c2ccc3ncccc3n2)s1`, the inhibition falls from 10.7% to 3.99%.

Compared with `CCn1c(-c2nonc2N)nc2ccccc21`, `CCc1nn2ncccc2c1-c1ccnc(NC2CC2)n1` is lower in inhibition: 5.66% for the first, 3.02% for the second.

First: COc1ccc2[nH]c3c4[nH]c5ccc(OC)cc5c4c4c(c3c2c1)C(=O)NC4=O
Second: COc1ccc(CNC(=O)c2ccc(-c3cc(-c4nnc(C)o4)ccc3C)cc2)cc1
The inhibition of the first is higher: 37.8% for the first, 1.41% for the second.

First: O=C(O[C@H]1CN[C@H](C#Cc2cc3ncnc(Nc4ccc(Cc5ccccc5)cc4)c3s2)C1)N1CCOCC1
Second: N#Cc1c(NC(=O)CN2CCOCC2)sc2c1CCCC2
The inhibition of the first is lower: 1.17% for the first, 4.93% for the second.

Compared with `O=C(Nc1n[nH]c2cc(-c3ccc(F)cc3)ccc12)C1CC1`, `COC(=O)c1sc(-n2cnc3cc(OC)c(OC)cc32)cc1OCc1ccccc1C(F)(F)F` is higher in inhibition: 2.47% for the first, 5.2% for the second.

With `COc1cc2c(cc1Nc1nc(Nc3ccsc3C(N)=O)c3cc[nH]c3n1)N(C(=O)CN(C)C)CCC2(C)C` the inhibition was 95.3%.
